The source of these data is the supplement of paper PMC12819154, “High-throughput peptide-centric local stability assay extends protein–ligand identification to membrane proteins, tissues and bacteria” (Nature Structural & Molecular Biology, 2025).
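Also: lysate desalted by size exclusion to strip endogenous ATP, peptide intensities built from DIA-NN precursor signals, and peptides missing any value discarded before comparison.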

Sequence of UniProt P11446 (P11446 whole entry): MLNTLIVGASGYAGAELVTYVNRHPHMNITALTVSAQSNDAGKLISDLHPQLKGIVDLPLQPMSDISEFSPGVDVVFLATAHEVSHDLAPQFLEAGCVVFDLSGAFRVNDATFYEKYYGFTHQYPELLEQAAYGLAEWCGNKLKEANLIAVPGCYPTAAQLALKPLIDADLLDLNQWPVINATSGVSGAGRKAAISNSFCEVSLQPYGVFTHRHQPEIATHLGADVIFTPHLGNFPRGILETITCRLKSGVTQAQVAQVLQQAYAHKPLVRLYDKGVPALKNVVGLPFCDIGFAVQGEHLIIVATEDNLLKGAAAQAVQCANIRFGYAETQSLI
Sequence of UniProt P08142 (P08142 whole entry): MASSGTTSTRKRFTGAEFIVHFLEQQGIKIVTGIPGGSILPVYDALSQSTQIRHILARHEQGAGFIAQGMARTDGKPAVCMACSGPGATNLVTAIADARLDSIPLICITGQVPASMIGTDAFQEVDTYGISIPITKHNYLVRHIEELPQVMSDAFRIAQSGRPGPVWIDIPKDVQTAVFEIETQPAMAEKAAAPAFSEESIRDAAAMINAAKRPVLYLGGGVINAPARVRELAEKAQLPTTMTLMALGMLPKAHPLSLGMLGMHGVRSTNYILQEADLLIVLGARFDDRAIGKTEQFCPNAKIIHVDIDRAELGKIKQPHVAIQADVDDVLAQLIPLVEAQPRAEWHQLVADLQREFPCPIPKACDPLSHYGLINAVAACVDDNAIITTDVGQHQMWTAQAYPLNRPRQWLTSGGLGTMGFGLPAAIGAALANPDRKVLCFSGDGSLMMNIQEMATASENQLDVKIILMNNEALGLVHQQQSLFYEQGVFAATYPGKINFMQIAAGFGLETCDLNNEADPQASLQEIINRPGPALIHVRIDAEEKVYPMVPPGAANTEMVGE
Sequence of UniProt P33368 (P33368 whole entry): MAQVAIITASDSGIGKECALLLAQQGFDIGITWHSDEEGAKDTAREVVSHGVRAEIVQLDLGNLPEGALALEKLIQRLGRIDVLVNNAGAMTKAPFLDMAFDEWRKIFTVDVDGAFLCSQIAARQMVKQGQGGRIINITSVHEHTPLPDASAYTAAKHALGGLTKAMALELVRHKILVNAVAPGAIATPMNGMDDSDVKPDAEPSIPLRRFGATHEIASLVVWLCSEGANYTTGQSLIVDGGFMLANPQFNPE
Sequence of UniProt P37342 (P37342 whole entry): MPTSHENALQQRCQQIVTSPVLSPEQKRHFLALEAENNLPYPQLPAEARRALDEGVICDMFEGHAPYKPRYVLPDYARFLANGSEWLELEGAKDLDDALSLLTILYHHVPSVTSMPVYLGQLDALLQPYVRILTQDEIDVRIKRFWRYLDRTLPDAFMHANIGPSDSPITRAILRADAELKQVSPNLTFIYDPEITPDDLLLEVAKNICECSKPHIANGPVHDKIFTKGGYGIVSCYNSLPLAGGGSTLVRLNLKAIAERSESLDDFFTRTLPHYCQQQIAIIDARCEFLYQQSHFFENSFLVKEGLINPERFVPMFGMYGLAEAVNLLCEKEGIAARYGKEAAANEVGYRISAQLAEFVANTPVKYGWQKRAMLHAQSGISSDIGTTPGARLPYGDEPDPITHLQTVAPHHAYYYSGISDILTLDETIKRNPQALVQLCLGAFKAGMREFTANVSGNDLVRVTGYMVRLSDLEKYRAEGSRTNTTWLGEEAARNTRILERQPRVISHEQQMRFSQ
Sequence of UniProt P30011 (P30011 whole entry): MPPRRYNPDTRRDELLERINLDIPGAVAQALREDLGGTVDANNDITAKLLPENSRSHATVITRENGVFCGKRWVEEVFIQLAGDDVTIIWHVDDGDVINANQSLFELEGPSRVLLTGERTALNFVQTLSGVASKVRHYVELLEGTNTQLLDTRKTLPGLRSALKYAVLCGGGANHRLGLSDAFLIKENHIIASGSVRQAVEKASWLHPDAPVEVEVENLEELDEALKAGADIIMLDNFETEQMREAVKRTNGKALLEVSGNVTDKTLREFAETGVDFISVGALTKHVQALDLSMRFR
Sequence of UniProt P39410 (P39410 whole entry): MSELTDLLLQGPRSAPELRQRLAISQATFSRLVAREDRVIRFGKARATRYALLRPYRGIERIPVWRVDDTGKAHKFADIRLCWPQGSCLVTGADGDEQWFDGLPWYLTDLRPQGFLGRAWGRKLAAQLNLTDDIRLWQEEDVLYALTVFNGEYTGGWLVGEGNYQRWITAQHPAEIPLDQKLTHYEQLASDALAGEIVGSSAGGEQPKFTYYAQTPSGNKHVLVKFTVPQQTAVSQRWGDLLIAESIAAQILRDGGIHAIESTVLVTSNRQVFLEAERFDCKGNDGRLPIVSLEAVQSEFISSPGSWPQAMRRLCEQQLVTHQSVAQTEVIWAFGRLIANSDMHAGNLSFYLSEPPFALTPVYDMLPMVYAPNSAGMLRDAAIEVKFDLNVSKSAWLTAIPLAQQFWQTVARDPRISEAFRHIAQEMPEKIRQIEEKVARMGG
Sequence of UniProt P0A8F8 (P0A8F8 whole entry): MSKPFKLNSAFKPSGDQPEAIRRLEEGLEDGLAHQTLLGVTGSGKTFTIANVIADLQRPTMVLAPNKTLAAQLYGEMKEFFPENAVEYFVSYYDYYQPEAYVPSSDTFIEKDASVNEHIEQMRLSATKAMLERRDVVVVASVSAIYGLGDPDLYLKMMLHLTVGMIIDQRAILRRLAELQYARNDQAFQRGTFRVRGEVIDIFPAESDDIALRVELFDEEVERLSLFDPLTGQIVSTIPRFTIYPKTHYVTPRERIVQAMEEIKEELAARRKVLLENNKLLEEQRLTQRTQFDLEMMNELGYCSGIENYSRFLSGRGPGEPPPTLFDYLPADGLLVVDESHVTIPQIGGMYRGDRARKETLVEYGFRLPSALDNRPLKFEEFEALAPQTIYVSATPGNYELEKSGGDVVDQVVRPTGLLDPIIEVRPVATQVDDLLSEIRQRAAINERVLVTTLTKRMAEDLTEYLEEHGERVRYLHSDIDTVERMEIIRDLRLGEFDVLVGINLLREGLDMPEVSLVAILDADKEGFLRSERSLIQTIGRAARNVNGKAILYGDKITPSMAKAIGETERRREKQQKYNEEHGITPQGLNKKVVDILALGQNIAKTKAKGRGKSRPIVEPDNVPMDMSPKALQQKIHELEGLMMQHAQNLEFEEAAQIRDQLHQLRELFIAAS
Sequence of UniProt P0ADM4 (P0ADM4 whole entry): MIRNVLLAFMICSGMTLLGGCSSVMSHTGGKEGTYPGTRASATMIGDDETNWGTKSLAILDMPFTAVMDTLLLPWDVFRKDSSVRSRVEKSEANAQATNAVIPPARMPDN
Sequence of UniProt P37634 (P37634 whole entry): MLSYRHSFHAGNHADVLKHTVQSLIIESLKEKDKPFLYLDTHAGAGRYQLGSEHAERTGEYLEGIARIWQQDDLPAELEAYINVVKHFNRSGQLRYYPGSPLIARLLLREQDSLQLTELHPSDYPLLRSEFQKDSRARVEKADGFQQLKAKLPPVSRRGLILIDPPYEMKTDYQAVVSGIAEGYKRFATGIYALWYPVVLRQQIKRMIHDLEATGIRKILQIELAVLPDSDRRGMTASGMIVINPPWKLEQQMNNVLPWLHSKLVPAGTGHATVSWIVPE
Sequence of UniProt P33643 (P33643 whole entry): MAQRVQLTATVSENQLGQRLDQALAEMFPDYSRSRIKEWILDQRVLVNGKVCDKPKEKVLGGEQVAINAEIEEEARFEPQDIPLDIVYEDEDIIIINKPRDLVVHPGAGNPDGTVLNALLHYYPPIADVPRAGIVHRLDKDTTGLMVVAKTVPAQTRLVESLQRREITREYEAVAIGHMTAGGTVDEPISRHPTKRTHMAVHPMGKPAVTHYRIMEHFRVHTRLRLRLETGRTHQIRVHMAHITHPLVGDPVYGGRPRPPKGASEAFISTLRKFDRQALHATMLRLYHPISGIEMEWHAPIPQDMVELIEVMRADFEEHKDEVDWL
Sequence of UniProt P36566 (P36566 whole entry): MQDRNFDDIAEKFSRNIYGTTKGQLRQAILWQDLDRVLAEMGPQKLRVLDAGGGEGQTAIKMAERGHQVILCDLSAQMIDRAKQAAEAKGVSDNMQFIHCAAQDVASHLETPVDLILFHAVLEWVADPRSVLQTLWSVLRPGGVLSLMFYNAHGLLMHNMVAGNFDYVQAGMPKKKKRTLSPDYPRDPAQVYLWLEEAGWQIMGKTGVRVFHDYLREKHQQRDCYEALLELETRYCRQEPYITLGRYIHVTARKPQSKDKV

Compound in this test: Nc1ncnc2c1ncn2[C@@H]1O[C@H](COP(=O)(O)OP(=O)(O)OP(=O)(O)O)[C@@H](O)[C@H]1O [adenosine 5'-triphosphate]
Nature of the test: log2 fold change of tryptic peptide abundance, ligand vs vehicle (limited proteolysis) (log2 ratio); higher = more trypsin-susceptible (destabilized). Conditions: ligand concentration: 5 mM; sample: E. coli desalted lysate; replicate design: treated before aliquoting. The protocol: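 HT-PELSA: desalted E. coli K-12 BW25113 lysate (with 12 mM MgCl2) incubated with 5 mM ATP (pH 7) or water for 30 min at 25 C, then a 4 min trypsin pulse at 22 C. Peptides were quantified by DIA-MS (4 replicates). Value is the peptide log2 fold change (treated/control); negative = stabilized. Scale: negative = ligand-stabilized region.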
With “UniProt P39410 (peptide sequence: HIAQEMPEKIR, peptide start residue: 422)”, the log2 fold change was -1.96.
Turning to “UniProt P36566 (peptide sequence: TLSPDYPR, peptide start residue: 179)”, the log2 fold change was -1.28.
“UniProt P0ADM4 (peptide sequence: EGTYPGTR, peptide start residue: 32)”: the log2 fold change is -0.36.
The value for “UniProt P11446 (peptide sequence: GAAAQAVQCANIR, peptide start residue: 312)” was -0.854; that for “UniProt P08142 (peptide sequence: KRFTGAEFIVHFLEQQGIK, peptide start residue: 11)” was 1.49; that for “UniProt P0A8F8 (peptide sequence: AILYGDKITPSMAK, peptide start residue: 550)” was -0.631.
The figure for “UniProt P33643 (peptide sequence: IKEWILDQR, peptide start residue: 36)” is -0.691; for “UniProt P33368 (peptide sequence: IINITSVHEHTPLPDASAYTAAK, peptide start residue: 135)” it is 0.894; for “UniProt P30011 (peptide sequence: VRHYVELLEGTNTQLLDTR, peptide start residue: 135)” it is 0.868.
The value for “UniProt P37634 (peptide sequence: HSFHAGNHADVLK, peptide start residue: 6)” was -1.17; that for “UniProt P37342 (peptide sequence: SESLDDFFTR, peptide start residue: 261)” was 0.46.
